Results: the supplement of paper PMC4466140

B1: unnamed (peptide)
chain: SKAKRPKFLLDLQIK

molecular target: AgAbp1; assay: SPOT peptide array binding signal intensity (averaged, normalized) (arbitrary units (background-subtracted, floor 0; scale differs between SH3 domains)); higher = stronger binding of the SH3 domain to the peptide
Description: (§1)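 GST-tagged SH3 domains from S. cerevisiae (Sc), A. gossypii (Ag), C. albicans (Ca) and S. pombe (Sp) were incubated at 10 ug/ml overnight at 4 C on cellulose SPOT membranes carrying 292 synthetic 15-mer peptides mined from the S. cerevisiae proteome (cysteines replaced by serines). Binding was detected with anti-GST antibody, HRP secondary and chemiluminescence, quantified with Genespotter, and reported as normalized spot intensities averaged over biological replicates.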

| Binder | SPOT peptide array binding signal intensity |
| --- | --- |
| B1 | 32.5 |

molecular target: AgBbc1; assay: as above
Description: as §1

| Binder | SPOT peptide array binding signal intensity |
| --- | --- |
| B1 | 2 |

molecular target: AgBem1-D1; assay: as above
Description: as §1

| Binder | SPOT peptide array binding signal intensity |
| --- | --- |
| B1 | 60 |

molecular target: AgBzz1-D1; assay: as above
Description: as §1

| Binder | SPOT peptide array binding signal intensity |
| --- | --- |
| B1 | 38 |

molecular target: AgBzz1-D2; assay: as above
Description: as §1

| Binder | SPOT peptide array binding signal intensity |
| --- | --- |
| B1 | 29.5 |

molecular target: AgCyk3; assay: as above
Description: as §1

| Binder | SPOT peptide array binding signal intensity |
| --- | --- |
| B1 | 10 |

molecular target: AgFus1; assay: as above
Description: as §1

| Binder | SPOT peptide array binding signal intensity |
| --- | --- |
| B1 | 152 |

molecular target: AgHof1; assay: as above
Description: as §1

| Binder | SPOT peptide array binding signal intensity |
| --- | --- |
| B1 | 16.5 |

molecular target: AgHse1; assay: as above
Description: as §1

| Binder | SPOT peptide array binding signal intensity |
| --- | --- |
| B1 | 154 |

molecular target: AgLsb1; assay: as above
Description: as §1

| Binder | SPOT peptide array binding signal intensity |
| --- | --- |
| B1 | 2.75 |

molecular target: AgLsb4; assay: as above
Description: as §1

| Binder | SPOT peptide array binding signal intensity |
| --- | --- |
| B1 | 16 |

molecular target: AgMyo5; assay: as above
Description: as §1

| Binder | SPOT peptide array binding signal intensity |
| --- | --- |
| B1 | 0.25 |

molecular target: AgNbp2; assay: as above
Description: as §1

| Binder | SPOT peptide array binding signal intensity |
| --- | --- |
| B1 | 11 |

molecular target: AgRvs167; assay: as above
Description: as §1

| Binder | SPOT peptide array binding signal intensity |
| --- | --- |
| B1 | 3.33 |

molecular target: AgSho1; assay: as above
Description: as §1

| Binder | SPOT peptide array binding signal intensity |
| --- | --- |
| B1 | 15 |

molecular target: AgSla1-D1-D2; assay: as above
Description: as §1

| Binder | SPOT peptide array binding signal intensity |
| --- | --- |
| B1 | 214 |

molecular target: AgSla1-D3; assay: as above
Description: as §1

| Binder | SPOT peptide array binding signal intensity |
| --- | --- |
| B1 | 5.5 |

molecular target: CaAbp1-D1; assay: as above
Description: as §1

| Binder | SPOT peptide array binding signal intensity |
| --- | --- |
| B1 | 502 |

molecular target: CaAbp1-D2; assay: as above
Description: as §1

| Binder | SPOT peptide array binding signal intensity |
| --- | --- |
| B1 | 337 |

molecular target: CaBbc1; assay: as above
Description: as §1

| Binder | SPOT peptide array binding signal intensity |
| --- | --- |
| B1 | 80.8 |

molecular target: CaBem1-D1; assay: as above
Description: as §1

| Binder | SPOT peptide array binding signal intensity |
| --- | --- |
| B1 | 13.5 |

molecular target: CaBzz1-D1; assay: as above
Description: as §1

| Binder | SPOT peptide array binding signal intensity |
| --- | --- |
| B1 | 110 |

molecular target: CaBzz1-D2; assay: as above
Description: as §1

| Binder | SPOT peptide array binding signal intensity |
| --- | --- |
| B1 | 127 |

molecular target: CaCyk3; assay: as above
Description: as §1

| Binder | SPOT peptide array binding signal intensity |
| --- | --- |
| B1 | 19 |

molecular target: CaFus1; assay: as above
Description: as §1

| Binder | SPOT peptide array binding signal intensity |
| --- | --- |
| B1 | 510 |

molecular target: CaHof1; assay: as above
Description: as §1

| Binder | SPOT peptide array binding signal intensity |
| --- | --- |
| B1 | 0.5 |

molecular target: CaHse1; assay: as above
Description: as §1

| Binder | SPOT peptide array binding signal intensity |
| --- | --- |
| B1 | ≤ 0 |

molecular target: CaLsb1; assay: as above
Description: as §1

| Binder | SPOT peptide array binding signal intensity |
| --- | --- |
| B1 | ≤ 0 |

molecular target: CaLsb4; assay: as above
Description: as §1

| Binder | SPOT peptide array binding signal intensity |
| --- | --- |
| B1 | 3.5 |

molecular target: CaMyo5; assay: as above
Description: as §1

| Binder | SPOT peptide array binding signal intensity |
| --- | --- |
| B1 | 2 |

molecular target: CaNbp2; assay: as above
Description: as §1

| Binder | SPOT peptide array binding signal intensity |
| --- | --- |
| B1 | 72 |

molecular target: CaRvs167; assay: as above
Description: as §1

| Binder | SPOT peptide array binding signal intensity |
| --- | --- |
| B1 | 1.67 |

molecular target: CaRvs167-3; assay: as above
Description: as §1

| Binder | SPOT peptide array binding signal intensity |
| --- | --- |
| B1 | 40.8 |

molecular target: CaSho1; assay: as above
Description: as §1

| Binder | SPOT peptide array binding signal intensity |
| --- | --- |
| B1 | 148 |

molecular target: CaSla1-D1-D2; assay: as above
Description: as §1

| Binder | SPOT peptide array binding signal intensity |
| --- | --- |
| B1 | 11 |

molecular target: CaSla1-D3; assay: as above
Description: as §1

| Binder | SPOT peptide array binding signal intensity |
| --- | --- |
| B1 | ≤ 0 |

molecular target: ScAbp1; assay: as above
Description: as §1

| Binder | SPOT peptide array binding signal intensity |
| --- | --- |
| B1 | 19 |

molecular target: ScBbc1; assay: as above
Description: as §1

| Binder | SPOT peptide array binding signal intensity |
| --- | --- |
| B1 | 3.5 |

molecular target: ScBem1-D1; assay: as above
Description: as §1

| Binder | SPOT peptide array binding signal intensity |
| --- | --- |
| B1 | 9 |

molecular target: ScBzz1-D1; assay: as above
Description: as §1

| Binder | SPOT peptide array binding signal intensity |
| --- | --- |
| B1 | 33 |

molecular target: ScBzz1-D2; assay: as above
Description: as §1

| Binder | SPOT peptide array binding signal intensity |
| --- | --- |
| B1 | 24 |

molecular target: ScCyk3; assay: as above
Description: as §1

| Binder | SPOT peptide array binding signal intensity |
| --- | --- |
| B1 | 51 |

molecular target: ScFus1; assay: as above
Description: as §1

| Binder | SPOT peptide array binding signal intensity |
| --- | --- |
| B1 | 268 |

molecular target: ScHof1; assay: as above
Description: as §1

| Binder | SPOT peptide array binding signal intensity |
| --- | --- |
| B1 | ≤ 0 |

molecular target: ScHse1; assay: as above
Description: as §1

| Binder | SPOT peptide array binding signal intensity |
| --- | --- |
| B1 | 486 |

molecular target: ScLsb1; assay: as above
Description: as §1

| Binder | SPOT peptide array binding signal intensity |
| --- | --- |
| B1 | ≤ 0 |

molecular target: ScLsb2; assay: as above
Description: as §1

| Binder | SPOT peptide array binding signal intensity |
| --- | --- |
| B1 | ≤ 0 |

molecular target: ScLsb3; assay: as above
Description: as §1

| Binder | SPOT peptide array binding signal intensity |
| --- | --- |
| B1 | 6 |

molecular target: ScLsb4; assay: as above
Description: as §1

| Binder | SPOT peptide array binding signal intensity |
| --- | --- |
| B1 | 2 |

molecular target: ScMyo3; assay: as above
Description: as §1

| Binder | SPOT peptide array binding signal intensity |
| --- | --- |
| B1 | 1.5 |

molecular target: ScMyo5; assay: as above
Description: as §1

| Binder | SPOT peptide array binding signal intensity |
| --- | --- |
| B1 | 1 |

molecular target: ScNbp2; assay: as above
Description: as §1

| Binder | SPOT peptide array binding signal intensity |
| --- | --- |
| B1 | 62 |

molecular target: ScPex13; assay: as above
Description: as §1

| Binder | SPOT peptide array binding signal intensity |
| --- | --- |
| B1 | 4.25 |

molecular target: ScRvs167; assay: as above
Description: as §1

| Binder | SPOT peptide array binding signal intensity |
| --- | --- |
| B1 | 1.67 |

molecular target: ScSho1; assay: as above
Description: as §1

| Binder | SPOT peptide array binding signal intensity |
| --- | --- |
| B1 | 398 |

molecular target: ScSla1-D1-D2; assay: as above
Description: as §1

| Binder | SPOT peptide array binding signal intensity |
| --- | --- |
| B1 | 27 |

molecular target: ScSla1-D3; assay: as above
Description: as §1

| Binder | SPOT peptide array binding signal intensity |
| --- | --- |
| B1 | 5 |

molecular target: SpAbp1-D1; assay: as above
Description: as §1

| Binder | SPOT peptide array binding signal intensity |
| --- | --- |
| B1 | 171 |

molecular target: SpBbc1; assay: as above
Description: as §1

| Binder | SPOT peptide array binding signal intensity |
| --- | --- |
| B1 | 1.75 |

molecular target: SpBzz1-D1; assay: as above
Description: as §1

| Binder | SPOT peptide array binding signal intensity |
| --- | --- |
| B1 | 346 |

molecular target: SpBzz1-D2; assay: as above
Description: as §1

| Binder | SPOT peptide array binding signal intensity |
| --- | --- |
| B1 | 0.5 |

molecular target: SpCyk3; assay: as above
Description: as §1

| Binder | SPOT peptide array binding signal intensity |
| --- | --- |
| B1 | 14.5 |

molecular target: SpHof1; assay: as above
Description: as §1

| Binder | SPOT peptide array binding signal intensity |
| --- | --- |
| B1 | 25.2 |

molecular target: SpHof1-2; assay: as above
Description: as §1

| Binder | SPOT peptide array binding signal intensity |
| --- | --- |
| B1 | 5 |

molecular target: SpHof1-3; assay: as above
Description: as §1

| Binder | SPOT peptide array binding signal intensity |
| --- | --- |
| B1 | 386 |

molecular target: SpHse1; assay: as above
Description: as §1

| Binder | SPOT peptide array binding signal intensity |
| --- | --- |
| B1 | 119 |

molecular target: SpLsb1; assay: as above
Description: as §1

| Binder | SPOT peptide array binding signal intensity |
| --- | --- |
| B1 | 1 |

molecular target: SpLsb4; assay: as above
Description: as §1

| Binder | SPOT peptide array binding signal intensity |
| --- | --- |
| B1 | ≤ 0 |

molecular target: SpMyo1; assay: as above
Description: as §1

| Binder | SPOT peptide array binding signal intensity |
| --- | --- |
| B1 | ≤ 0 |

molecular target: SpNbp2; assay: as above
Description: as §1

| Binder | SPOT peptide array binding signal intensity |
| --- | --- |
| B1 | 33.5 |

molecular target: SpPex13; assay: as above
Description: as §1

| Binder | SPOT peptide array binding signal intensity |
| --- | --- |
| B1 | 2.5 |

molecular target: SpRvs167; assay: as above
Description: as §1

| Binder | SPOT peptide array binding signal intensity |
| --- | --- |
| B1 | ≤ 0 |

molecular target: SpSla1-D1-D2; assay: as above
Description: as §1

| Binder | SPOT peptide array binding signal intensity |
| --- | --- |
| B1 | 3 |

molecular target: SpSla1-D3; assay: as above
Description: as §1

| Binder | SPOT peptide array binding signal intensity |
| --- | --- |
| B1 | 3 |
